Results reported in the supplement of paper PMC8728848.
The sample as a whole holds a higher share of the strongest signals than the screen did.

How the values were obtained:
Assay in all cases: glycan array binding signal (z-score within array); higher = stronger binding
Conditions in all cases: glycan notation: IUPAC condensed, linker removed; mutation: I144G
[1] = molecular target: Fuc(a1-2)Gal(b1-3)GalNAc(b1-3)Gal(a1-4)Gal(b1-4)Glc
Outline: (§1)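 The binding signal is a Z-score computed within each array. Data were drawn from 3228 arrays in the Consortium for Functional Glycomics database, restricted to those with a known protein sequence. Scores were averaged over arrays of the same protein sequence at different concentrations or buffers, and over linkers, and negative values can be taken as non-binding.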

[2] = molecular target: Fuc(a1-2)Gal(b1-3)GlcNAc(b1-3)[Fuc(a1-2)Gal(b1-3)GlcNAc(b1-6)]GalNAc
Outline: as §1

[3] = molecular target: Fuc(a1-2)Gal(b1-4)[Fuc(a1-3)]GlcNAc(b1-3)[Neu5Ac(a2-6)Gal(b1-4)GlcNAc(b1-6)]Gal(b1-4)Glc
Outline: as §1

[4] = molecular target: Fuc(a1-2)[Gal(a1-3)]Gal(b1-4)GlcNAc(b1-6)GalNAc
Outline: as §1

[5] = molecular target: Fuc(a1-2)[GalNAc(a1-3)]Gal
Outline: as §1

[6] = molecular target: Fuc(a1-2)[GalNAc(a1-3)]Gal(b1-3)GlcNAc(b1-2)Man(a1-3)[Fuc(a1-2)[GalNAc(a1-3)]Gal(b1-3)GlcNAc(b1-2)Man(a1-6)]Man(b1-4)GlcNAc(b1-4)[Fuc(a1-6)]GlcNAc
Outline: as §1

[7] = molecular target: Gal(a1-3)Gal(b1-4)GlcNAc(b1-2)Man(a1-3)[Gal(a1-3)Gal(b1-4)GlcNAc(b1-2)Man(a1-6)]Man(b1-4)GlcNAc(b1-4)GlcNAc
Outline: as §1

[8] = molecular target: Gal(a1-4)Gal(b1-4)GlcNAc(b1-3)Gal(b1-4)Glc
Outline: as §1

Gal(b1-3)Gal(b1-4)GlcNAc = molecular target: Gal(b1-3)Gal(b1-4)GlcNAc
Outline: as §1

[9] = molecular target: Gal(b1-3)GalNAc(b1-4)[Neu5Ac(a2-3)]Gal(b1-4)Glc
Outline: as §1

[10] = molecular target: Gal(b1-4)GlcNAc(b1-3)Gal(b1-3)GalNAc
Outline: as §1

Gal3S(b1-3)GalNAc = molecular target: Gal3S(b1-3)GalNAc
Outline: as §1

[11] = molecular target: GlcA3S(b1-3)Gal(b1-4)GlcNAc(b1-2)Man
Outline: as §1

[12] = molecular target: GlcA3S(b1-3)Gal(b1-4)GlcNAc(b1-3)Gal(b1-4)Glc
Outline: as §1

[13] = molecular target: GlcNAc(b1-2)Man(a1-3)[GlcNAc(b1-4)][GlcNAc(b1-2)Man(a1-6)]Man(b1-4)GlcNAc(b1-4)[Fuc(a1-6)]GlcNAc
Outline: as §1

[14] = molecular target: GlcNAc(b1-3)Gal(b1-3)GalNAc
Outline: as §1

GlcNAc(b1-6)GalNAc = molecular target: GlcNAc(b1-6)GalNAc
Outline: as §1

[15] = molecular target: Neu5Ac(a2-3)Gal(b1-3)GalNAc
Outline: as §1

[16] = molecular target: Neu5Ac(a2-3)Gal(b1-3)GalNAc(b1-3)Gal(a1-4)Gal(b1-4)Glc
Outline: as §1

[17] = molecular target: Neu5Ac(a2-3)Gal(b1-3)GalNAc(b1-4)[Neu5Ac(a2-3)]Gal(b1-4)Glc
Outline: as §1

[18] = molecular target: Neu5Ac(a2-3)Gal(b1-3)GalNAc6S
Outline: as §1

[19] = molecular target: Neu5Ac(a2-3)Gal(b1-3)[GlcNAc(b1-6)]GalNAc
Outline: as §1

[20] = molecular target: Neu5Ac(a2-3)Gal(b1-4)GlcNAc(b1-2)Man(a1-3)[GlcNAc(b1-4)][Neu5Ac(a2-3)Gal(b1-4)GlcNAc(b1-2)Man(a1-6)]Man(b1-4)GlcNAc(b1-4)GlcNAc
Outline: as §1

[21] = molecular target: Neu5Ac(a2-3)Gal(b1-4)GlcNAc(b1-2)[Neu5Ac(a2-3)Gal(b1-4)GlcNAc(b1-6)]Man(a1-6)[Neu5Ac(a2-3)Gal(b1-4)GlcNAc(b1-2)Man(a1-3)][GlcNAc(b1-4)]Man(b1-4)GlcNAc(b1-4)GlcNAc
Outline: as §1

[22] = molecular target: Neu5Ac(a2-3)Gal(b1-4)GlcNAc(b1-3)Gal
Outline: as §1

[23] = molecular target: Neu5Ac(a2-6)Gal(b1-4)GlcNAc(b1-2)Man(a1-3)[Neu5Ac(a2-6)Gal(b1-4)GlcNAc(b1-2)Man(a1-6)]Man(b1-4)GlcNAc(b1-4)GlcNAc
Outline: as §1

[24] = molecular target: Neu5Ac(a2-6)Gal(b1-4)GlcNAc(b1-2)Man(a1-3)[Neu5Ac(a2-6)Gal(b1-4)GlcNAc(b1-2)Man(a1-6)]Man(b1-4)GlcNAc(b1-4)[Fuc(a1-6)]GlcNAc
Outline: as §1

[25] = molecular target: Neu5Ac(a2-6)Gal(b1-4)GlcNAc(b1-3)Gal(b1-4)GlcNAc
Outline: as §1

[26] = molecular target: Neu5Ac(a2-6)Gal(b1-4)GlcNAc(b1-3)Gal(b1-4)[Fuc(a1-3)]GlcNAc(b1-3)Gal(b1-4)[Fuc(a1-3)]GlcNAc
Outline: as §1

[27] = molecular target: Neu5Ac(a2-8)Neu5Ac(a2-3)Gal(b1-3)GalNAc(b1-4)[Neu5Ac(a2-3)]Gal(b1-4)Glc
Outline: as §1

[28] = molecular target: Neu5Ac9Ac(a2-3)Gal(b1-3)GlcNAc
Outline: as §1

Neu5Gc(a2-6)GalNAc = molecular target: Neu5Gc(a2-6)GalNAc
Outline: as §1

[29] = molecular target: Neu5Gc(a2-8)Neu5Ac(a2-3)Gal(b1-4)GlcNAc
Outline: as §1

[30] = molecular target: Neu5Gc(a2-8)Neu5Gc(a2-3)Gal(b1-4)GlcNAc
Outline: as §1

B1: rAAL-I144G (Agrocybe aegerita), Q6WY08 (protein)
chain: MQGVNIYNISAGTSVDLAAPVTTGDIVTFFSSALNLNAGAGNPNNTTLNLFAENGAYLLHIAFRLQENVIIFNSRQPDGPWLVEQRVSDVANQFAGIDGKAMVTVFDHGDKYQVVINEKTVIQYTKQISGLTLSLSYNATEETSGFSTVVEAVTYTGLALEHHHHHH
- glycan array binding signal (z-score) [1]: -0.112
- glycan array binding signal (z-score) [2]: -0.208
- glycan array binding signal (z-score) [3]: -0.075
- glycan array binding signal (z-score) [4]: -0.088
- glycan array binding signal (z-score) [5]: -0.166
- glycan array binding signal (z-score) [6]: -0.134
- glycan array binding signal (z-score) [7]: 2.88
- glycan array binding signal (z-score) [8]: -0.026
- glycan array binding signal (z-score) (Gal(b1-3)Gal(b1-4)GlcNAc): -0.134
- glycan array binding signal (z-score) [9]: -0.191
- glycan array binding signal (z-score) [10]: -0.191
- glycan array binding signal (z-score) (Gal3S(b1-3)GalNAc): 17.3
- glycan array binding signal (z-score) [11]: 11.8
- glycan array binding signal (z-score) [12]: 9.46
- glycan array binding signal (z-score) [13]: -0.15
- glycan array binding signal (z-score) [14]: -0.103
- glycan array binding signal (z-score) (GlcNAc(b1-6)GalNAc): -0.16
- glycan array binding signal (z-score) [15]: 1.67
- glycan array binding signal (z-score) [16]: 1.35
- glycan array binding signal (z-score) [17]: 1.33
- glycan array binding signal (z-score) [18]: 4.09
- glycan array binding signal (z-score) [19]: 1.74
- glycan array binding signal (z-score) [20]: 1.63
- glycan array binding signal (z-score) [21]: -0.073
- glycan array binding signal (z-score) [22]: -0.059
- glycan array binding signal (z-score) [23]: -0.111
- glycan array binding signal (z-score) [24]: -0.049
- glycan array binding signal (z-score) [25]: -0.176
- glycan array binding signal (z-score) [26]: -0.095
- glycan array binding signal (z-score) [27]: 1.99
- glycan array binding signal (z-score) [28]: -0.174
- glycan array binding signal (z-score) (Neu5Gc(a2-6)GalNAc): -0.086
- glycan array binding signal (z-score) [29]: -0.169
- glycan array binding signal (z-score) [30]: -0.122
